Active and inactive are the calls of the source. The calls were made as follows: active = hit-call score of the fitted dose curve at least 0.9, where 1 is the maximum; inactive = score below 0.9.
What was measured:
[1] = read-out: Tumor necrosis factor receptor superfamily member 6 (Homo sapiens) (UniProt P25445); assay: LTEA_HepaRG_FAS: Life Technologies and Expression Analysis (LTEA) Assay for Fas cell surface death receptor (FAS) using HepaRG (AID 2283447); details: mRNA level, 48 h; actives raise or lower the signal
Method in brief: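 Differentiated human HepaRG cells, pre-cultured 48 h, were exposed in duplicate for 48 h to 8-point half-log concentrations (top 100 uM, 0.5% DMSO) in serum-free induction medium; FAS mRNA measured by qRT-PCR, normalized to ACTB/GAPDH/POLR2A, bidirectional fit versus DMSO.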

[2] = read-out: Fatty acid synthase (Homo sapiens) (UniProt P49327); assay: LTEA_HepaRG_FASN: Life Technologies and Expression Analysis (LTEA) Assay for Fatty Acid Synthase (FASN) using HepaRG (AID 2283448); details: mRNA level, 48 h; actives raise or lower the signal
Method in brief: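 HepaRG, 48 h exposure, 8-pt half-log series top 100 uM, 0.5% DMSO vehicle, duplicates. Readout: FASN transcript by Fluidigm qRT-PCR; housekeeping-normalized; bidirectional curve fit vs DMSO baseline.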

[3] = read-out: Cyclin D2 (CCND2), CCND2 (gene 894); assay: LTEA_HepaRG_CCND2: Life Technologies and Expression Analysis (LTEA) Assay for Cyclin D2 (CCND2) using HepaRG (AID 2283449); details: mRNA level, 48 h; actives raise or lower the signal;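 also: CCND2 transcript measured by TaqMan qRT-PCR and normalised to three housekeeping genes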
Method in brief: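 In this HepaRG study, an eight-point concentration series (max 100 uM, 0.5% DMSO) is applied for 48 h. CCND2 mRNA change is derived by qRT-PCR normalised to ACTB, GAPDH and POLR2A.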

[4] = read-out: Cyclin Dependent Kinase Inhibitor 1A (CDKN1A), CDKN1A (gene 1026); assay: LTEA_HepaRG_CDKN1A: Life Technologies and Expression Analysis (LTEA) Assay for Cyclin Dependent Kinase Inhibitor 1A (CDKN1A) using HepaRG (AID 2283450); details: mRNA level, 48 h; actives raise or lower the signal
Method in brief: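 Differentiated human HepaRG cells, pre-cultured 48 h, were exposed in duplicate for 48 h in serum-free induction medium to eight half-log concentrations up to 100 uM (0.5% DMSO). CDKN1A mRNA was measured by qRT-PCR, normalized to ACTB/GAPDH/POLR2A, bidirectionally fitted versus DMSO.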

[5] = read-out: Cyclin D1 (CCND1), CCND1 (gene 595); assay: LTEA_HepaRG_CCND1: Life Technologies and Expression Analysis (LTEA) Assay for Cyclin D1 (CCND1) using HepaRG (AID 2283451); details: mRNA level, 48 h; actives raise or lower the signal;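 as to AC50: TaqMan qRT-PCR transcript level normalised to ACTB GAPDH and POLR2A housekeeping genes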
Method in brief: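 Differentiated human HepaRG cells in serum-free induction medium were exposed 48 h to eight half-log concentrations up to 100 uM in 0.5% DMSO; mRNA quantified by TaqMan qRT-PCR, normalized to ACTB, GAPDH, POLR2A, fitted bidirectionally versus DMSO.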

[6] = read-out: catalase (CAT), CAT (gene 847); assay: LTEA_HepaRG_CAT: Life Technologies and Expression Analysis (LTEA) Assay for catalase (CAT) using HepaRG (AID 2283452); details: mRNA level, 48 h; actives raise or lower the signal;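 as to AC50: TaqMan qRT-PCR signal normalized to ACTB GAPDH and POLR2A housekeeping genes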
Method in brief: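 Differentiated HepaRG cells in serum-free induction medium were dosed 48 h in duplicate, eight half-log concentrations from 100 uM in 0.5% DMSO. Transcript measured by TaqMan qRT-PCR, normalised to ACTB/GAPDH/POLR2A, fitted bidirectionally against DMSO.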

[7] = read-out: flavin-containing dimethylaniline monooxygenases 3 (FMO3), FMO3 (gene 2328); assay: LTEA_HepaRG_FMO3: Life Technologies and Expression Analysis (LTEA) Assay for flavin-containing dimethylaniline monooxygenases 3 (FMO3) using HepaRG (AID 2283453); details: mRNA level, 48 h; actives raise or lower the signal;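 as to AC50: FMO3 transcript by TaqMan qRT-PCR normalized to ACTB GAPDH and POLR2A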
Method in brief: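 Eight-point concentration-response in serum-free HepaRG cultures (top 100 uM, 0.5% DMSO, 48 h). Read-out: FMO3 mRNA level normalized to three endogenous control genes, fitted bidirectionally versus vehicle.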

[8] = read-out: Cytochrome P450 (CYP1A1), CYP1A1 (gene 1543); assay: LTEA_HepaRG_CYP1A1: Life Technologies and Expression Analysis (LTEA) Assay for Cytochrome P450 (CYP1A1) using HepaRG (AID 2283454); details: mRNA level, 48 h; actives raise or lower the signal
Method in brief: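 Differentiated HepaRG cells in serum-free induction medium were exposed in duplicate for 48 h to eight half-log concentrations up to 100 uM in 0.5% DMSO. CYP1A1 mRNA was quantified by TaqMan qRT-PCR, normalized to ACTB, GAPDH and POLR2A.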

[9] = read-out: CFLAR gene, CFLAR (gene 8837); assay: LTEA_HepaRG_CFLAR: Life Technologies and Expression Analysis (LTEA) Assay for CFLAR gene using HepaRG (AID 2283455); details: mRNA level, 48 h; actives raise or lower the signal
Method in brief: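 Gain- or loss-of-signal changes in CFLAR transcript were fitted bidirectionally relative to 0.5% DMSO. Cells (HepaRG, duplicate wells) were dosed for 48 h across eight half-log concentrations topping at 100 uM; quantitation by TaqMan qRT-PCR.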

[10] = read-out: growth arrest and DNA damage 45 (GADD45A), GADD45A (gene 1647); assay: LTEA_HepaRG_GADD45A: Life Technologies and Expression Analysis (LTEA) Assay for growth arrest and DNA damage 45 (GADD45A) using HepaRG (AID 2283458); details: mRNA level, 48 h; actives raise or lower the signal
Method in brief: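 HepaRG, 48 h exposure, 8 conc. (top 100 uM, half-log steps), 0.5% DMSO vehicle, duplicates. Read-out: qRT-PCR mRNA level, housekeeping-normalized (ACTB/GAPDH/POLR2A). Curves fit bidirectionally vs DMSO baseline.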

[11] = read-out: Forkhead box O3 (FOXO3), FOXO3 (gene 2309); assay: LTEA_HepaRG_FOXO3: Life Technologies and Expression Analysis (LTEA) Assay for Forkhead box O3 (FOXO3) using HepaRG (AID 2283459); details: mRNA level, 48 h; actives raise or lower the signal
Method in brief: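 Gene-expression endpoint: FOXO3 transcript level by qRT-PCR in HepaRG cultures treated 48 h with chemicals up to 100 uM (half-log, 0.5% DMSO vehicle).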

[12] = read-out: ABC Transporter (ABCB1), ABCB1 (gene 5243); assay: LTEA_HepaRG_ABCB1: Life Technologies and Expression Analysis (LTEA) Assay for ABC Transporter (ABCB1) using HepaRG (AID 2283460); details: mRNA level, 48 h; actives raise or lower the signal
Method in brief: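 Human liver HepaRG line treated 48 h with up to 100 uM compound (eight half-log points, 0.5% DMSO); ABCB1 mRNA change fitted bidirectionally against DMSO controls.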

[13] = read-out: growth arrest and DNA damage 45 (GADD45B), GADD45B (gene 4616); assay: LTEA_HepaRG_GADD45B: Life Technologies and Expression Analysis (LTEA) Assay for growth arrest and DNA damage 45 (GADD45B) using HepaRG (AID 2283461); details: mRNA level, 48 h; actives raise or lower the signal
Method in brief: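 Differentiated HepaRG cells, plated 48 h then switched to serum-free induction medium, were exposed 48 h in duplicate to eight half-log concentrations from 100 uM in 0.5% DMSO; mRNA quantified by qRT-PCR, normalized to ACTB/GAPDH/POLR2A, bidirectional fit versus DMSO.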

[14] = read-out: ABC Transporter (ABCC3), ABCC3 (gene 8714); assay: LTEA_HepaRG_ABCC3: Life Technologies and Expression Analysis (LTEA) Assay for ABC Transporter (ABCC3) using HepaRG (AID 2283462); details: mRNA level, 48 h; actives raise or lower the signal
Method in brief: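 HepaRG cells in serum-free induction medium were exposed for 48 h in duplicate to 8-point half-log concentrations topping at 100 uM in 0.5% DMSO. ABCC3 mRNA was measured by qRT-PCR normalized to ACTB, GAPDH and POLR2A, with bidirectional fitting versus DMSO.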

[15] = read-out: ABC Transporter (ABCB11), ABCB11 (gene 8647); assay: LTEA_HepaRG_ABCB11: Life Technologies and Expression Analysis (LTEA) Assay for ABC Transporter (ABCB11) using HepaRG (AID 2283463); details: mRNA level, 48 h; actives raise or lower the signal
Method in brief: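 Using HepaRG cultures held in 0.5% DMSO, chemicals were tested at half-log dilutions from 100 uM for 48 h. Induction or suppression of ABCB11 mRNA, normalized to ACTB, GAPDH and POLR2A, was fitted bidirectionally against vehicle.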

[16] = read-out: ABC Transporter (ABCC2), ABCC2 (gene 1244); assay: LTEA_HepaRG_ABCC2: Life Technologies and Expression Analysis (LTEA) Assay for ABC Transporter (ABCC2) using HepaRG (AID 2283464); details: mRNA level, 48 h; actives raise or lower the signal
Method in brief: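 HepaRG cells were plated 48 h, switched to serum-free induction medium, then exposed in duplicate for 48 h to 8 concentrations (top 100 uM, half-log steps, 0.5% DMSO). ABCC2 mRNA was measured by qRT-PCR normalized to ACTB/GAPDH/POLR2A; bidirectional fitting versus DMSO.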

[17] = read-out: Broad substrate specificity ATP-binding cassette transporter ABCG2 (Homo sapiens) (UniProt Q9UNQ0); assay: LTEA_HepaRG_ABCG2: Life Technologies and Expression Analysis (LTEA) Assay for ABC Transporter (ABCG2) using HepaRG (AID 2283465); details: mRNA level, 48 h; actives raise or lower the signal
Method in brief: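 Gene expression of ABCG2 in HepaRG liver cells is quantified by qRT-PCR following 48 h exposure across an eight-point series topping at 100 uM. Values come from bidirectional fitting relative to DMSO vehicle.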

[18] = read-out: ATP-citrate lyase (ACLY), ACLY (gene 47); assay: LTEA_HepaRG_ACLY: Life Technologies and Expression Analysis (LTEA) Assay for ATP-citrate lyase (ACLY) using HepaRG (AID 2283466); details: mRNA level, 48 h; actives raise or lower the signal
Method in brief: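 ACLY expression changes in human HepaRG liver cells are quantified by qRT-PCR after 48 h exposure to test chemicals (maximum 100 uM, half-log steps). Values are fitted in both directions relative to 0.5% DMSO vehicle.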

[19] = read-out: Forkhead box O1 (FOXO1), FOXO1 (gene 2308); assay: LTEA_HepaRG_FOXO1: Life Technologies and Expression Analysis (LTEA) Assay for Forkhead box O1 (FOXO1) using HepaRG (AID 2283456); details: mRNA level, 48 h; actives raise or lower the signal
Method in brief: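 Using one lot of HepaRG hepatic cells kept in 0.5% DMSO, the team applied test chemicals in duplicate, half-log dilutions from 100 uM, for 48 h. Expression, normalised to ACTB/GAPDH/POLR2A, was compared with vehicle in either direction.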

[20] = CEETOX_H295R_TESTO: CeeTox H295R High-throughput Steroidogenesis Assay for Testosterone (TESTO) (AID 2283457); details: actives raise or lower the signal;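 also: cells exposed to chemicals for 48 h before medium collection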
Method in brief: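 H295R human adrenal cells in DMEM/F12 with ITS+ and Nu-Serum, exposed to chemicals for 48 h. Testosterone in medium measured by MTBE extraction, reverse-phase HPLC-MS/MS; bidirectional fit versus DMSO baseline. MTT viability checked in same wells.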

Measured: AC50

Sequence of Broad substrate specificity ATP-binding cassette transporter ABCG2 (Homo sapiens) (Q9UNQ0 whole entry, looked up): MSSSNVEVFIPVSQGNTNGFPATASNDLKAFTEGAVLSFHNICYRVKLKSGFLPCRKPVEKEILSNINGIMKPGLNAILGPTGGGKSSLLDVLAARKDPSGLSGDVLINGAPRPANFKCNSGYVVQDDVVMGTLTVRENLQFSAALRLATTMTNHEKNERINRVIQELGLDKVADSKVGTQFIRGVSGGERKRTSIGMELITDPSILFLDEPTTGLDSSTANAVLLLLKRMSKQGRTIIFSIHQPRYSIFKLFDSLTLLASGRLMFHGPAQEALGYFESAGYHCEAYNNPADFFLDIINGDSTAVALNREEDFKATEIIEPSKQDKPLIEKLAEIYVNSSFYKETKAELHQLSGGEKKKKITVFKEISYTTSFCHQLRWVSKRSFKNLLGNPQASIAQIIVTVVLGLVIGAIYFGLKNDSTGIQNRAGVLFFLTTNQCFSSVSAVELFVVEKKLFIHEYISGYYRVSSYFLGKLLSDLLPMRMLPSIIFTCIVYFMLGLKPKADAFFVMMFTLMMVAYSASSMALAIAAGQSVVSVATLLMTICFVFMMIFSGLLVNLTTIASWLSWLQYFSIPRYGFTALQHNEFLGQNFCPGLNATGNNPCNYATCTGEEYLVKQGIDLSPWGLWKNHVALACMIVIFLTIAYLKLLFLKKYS
Sequence of Fatty acid synthase (Homo sapiens) (P49327 whole entry, looked up): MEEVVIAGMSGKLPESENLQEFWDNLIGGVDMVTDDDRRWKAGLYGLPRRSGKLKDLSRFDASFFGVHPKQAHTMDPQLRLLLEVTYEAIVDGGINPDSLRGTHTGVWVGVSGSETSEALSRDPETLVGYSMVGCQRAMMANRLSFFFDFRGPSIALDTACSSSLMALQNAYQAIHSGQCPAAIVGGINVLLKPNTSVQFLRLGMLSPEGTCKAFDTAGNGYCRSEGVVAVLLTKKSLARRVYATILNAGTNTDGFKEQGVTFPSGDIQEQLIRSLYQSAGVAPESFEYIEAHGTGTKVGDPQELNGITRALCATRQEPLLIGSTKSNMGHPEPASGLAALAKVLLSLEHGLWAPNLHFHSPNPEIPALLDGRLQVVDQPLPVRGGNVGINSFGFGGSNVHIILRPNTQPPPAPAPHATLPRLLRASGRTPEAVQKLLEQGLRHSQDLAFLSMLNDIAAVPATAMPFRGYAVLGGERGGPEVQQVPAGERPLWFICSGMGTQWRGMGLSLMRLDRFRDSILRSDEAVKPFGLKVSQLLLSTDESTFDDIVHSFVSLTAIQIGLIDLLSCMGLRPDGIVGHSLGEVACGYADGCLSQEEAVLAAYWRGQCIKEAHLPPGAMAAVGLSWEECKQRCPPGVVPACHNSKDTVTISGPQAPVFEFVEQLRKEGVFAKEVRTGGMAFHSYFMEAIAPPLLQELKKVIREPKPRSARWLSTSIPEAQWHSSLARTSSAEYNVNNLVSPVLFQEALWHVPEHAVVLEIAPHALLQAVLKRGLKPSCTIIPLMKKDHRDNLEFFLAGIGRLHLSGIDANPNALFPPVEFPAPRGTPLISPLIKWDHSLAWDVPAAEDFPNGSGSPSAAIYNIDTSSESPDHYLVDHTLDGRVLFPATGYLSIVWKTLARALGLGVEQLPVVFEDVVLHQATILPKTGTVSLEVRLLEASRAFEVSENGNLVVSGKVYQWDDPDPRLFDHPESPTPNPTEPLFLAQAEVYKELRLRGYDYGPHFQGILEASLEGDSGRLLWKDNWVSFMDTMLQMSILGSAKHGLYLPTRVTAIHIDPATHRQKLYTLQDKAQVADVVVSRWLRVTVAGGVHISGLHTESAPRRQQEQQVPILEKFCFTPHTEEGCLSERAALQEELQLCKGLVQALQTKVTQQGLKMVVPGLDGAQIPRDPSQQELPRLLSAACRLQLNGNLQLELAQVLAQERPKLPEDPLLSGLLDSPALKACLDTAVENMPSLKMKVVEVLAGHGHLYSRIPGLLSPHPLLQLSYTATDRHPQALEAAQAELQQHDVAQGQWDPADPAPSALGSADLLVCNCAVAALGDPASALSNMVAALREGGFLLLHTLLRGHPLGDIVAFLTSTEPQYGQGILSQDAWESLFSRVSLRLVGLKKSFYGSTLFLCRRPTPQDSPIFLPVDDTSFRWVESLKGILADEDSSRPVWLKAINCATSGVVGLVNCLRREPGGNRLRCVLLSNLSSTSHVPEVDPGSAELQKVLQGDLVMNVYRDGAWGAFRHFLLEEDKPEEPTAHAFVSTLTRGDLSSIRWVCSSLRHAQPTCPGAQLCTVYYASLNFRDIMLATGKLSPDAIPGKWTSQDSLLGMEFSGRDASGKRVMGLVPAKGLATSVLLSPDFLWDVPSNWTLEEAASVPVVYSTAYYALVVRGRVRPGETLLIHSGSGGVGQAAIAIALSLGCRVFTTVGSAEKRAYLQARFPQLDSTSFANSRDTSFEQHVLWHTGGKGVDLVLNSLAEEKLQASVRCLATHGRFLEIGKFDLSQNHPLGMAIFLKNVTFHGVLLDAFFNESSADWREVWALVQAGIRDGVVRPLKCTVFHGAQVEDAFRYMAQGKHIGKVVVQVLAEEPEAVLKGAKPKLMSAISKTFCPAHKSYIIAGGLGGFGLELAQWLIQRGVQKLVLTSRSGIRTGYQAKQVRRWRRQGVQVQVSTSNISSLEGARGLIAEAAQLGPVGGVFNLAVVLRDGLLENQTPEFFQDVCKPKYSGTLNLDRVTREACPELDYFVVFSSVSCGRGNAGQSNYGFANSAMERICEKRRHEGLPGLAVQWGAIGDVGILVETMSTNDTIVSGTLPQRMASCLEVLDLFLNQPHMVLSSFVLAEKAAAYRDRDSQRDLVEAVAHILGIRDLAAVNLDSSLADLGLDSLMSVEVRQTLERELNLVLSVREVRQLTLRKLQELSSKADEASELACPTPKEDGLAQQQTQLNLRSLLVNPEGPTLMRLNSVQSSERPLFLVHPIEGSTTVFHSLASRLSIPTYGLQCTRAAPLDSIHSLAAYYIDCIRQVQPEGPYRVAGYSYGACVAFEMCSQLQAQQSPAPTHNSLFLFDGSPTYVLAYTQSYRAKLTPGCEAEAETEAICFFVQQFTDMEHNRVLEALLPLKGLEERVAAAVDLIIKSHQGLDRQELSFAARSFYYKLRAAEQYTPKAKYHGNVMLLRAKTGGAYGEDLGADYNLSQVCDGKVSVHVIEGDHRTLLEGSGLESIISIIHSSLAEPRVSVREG

CN(C)C=O
not listed: [19] | [20]
inactive: all other assays above

c1ccc2cc3c(ccc4ccccc43)cc2c1
inactive: [1] | [3] | [4] | [10] | [14] | [16] | [17] | [18]
active: [2] 4.82 µM | [5] 9.56 µM | [6] 15.4 µM | [7] 13.6 µM | [8] 1.66 µM | [9] 10.5 µM | [19] 17.8 µM | [11] 6.54 µM | [12] 13.2 µM | [13] 20.1 µM | [15] 14.6 µM

O=c1c(-c2ccc(O)cc2)coc2cc(O)ccc12
active: [20] 16.4 µM
not listed: [8]
inactive: all other assays above
